GSH fluor – compound fluorescence on glutathione beads, profiling panel, artefact control, biophysical, 488/530 nm, flow cytometry; 190,000 compounds, 0.25% hits; GSH beads flow cytometry, compound fluorescence 488/530 nm; active compounds read high; fluorescence (KMESF) at 10 µM; in the data active = fluorescence above about 89;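 also: glutathione beads carrying GST-tagged Bcl family fusion proteins plus one bare bead set; values are compound well signal with DMSO vehicle wells as background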
RGS16-Gao – modulators of RGS16 binding to Galphao, primary screen, biochemical, human proteins, multiplexed bead flow cytometry; binding response (% of control), % at 10 µM; 220,000 compounds, 0.38% hits; bead-based flow cytometry RGS16-Galphao binding, fluorescence; actives lie on both sides; AID 1441, 2008; call rule not given here;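 also: Galphao activated by GDP with aluminum fluoride before binding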
RGS8-Gao – RGS8-Galphao binding modulators, primary screen, biochemical, multiplexed bead flow cytometry | AID 1423, 2008 | actives lie on both sides | response (percent of control binding), % at 10 µM | Guanine nucleotide-binding protein G(o) subunit alpha (Homo sapiens), P09471 | 220,000 compounds, 0.34% hits; in the data active = response below about 60% or above about 140%; inactive = in between;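 also: Galphao activated as the GDP aluminium fluoride complex binding bead-coupled RGS8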
Target sequence (P09471 whole entry, looked up): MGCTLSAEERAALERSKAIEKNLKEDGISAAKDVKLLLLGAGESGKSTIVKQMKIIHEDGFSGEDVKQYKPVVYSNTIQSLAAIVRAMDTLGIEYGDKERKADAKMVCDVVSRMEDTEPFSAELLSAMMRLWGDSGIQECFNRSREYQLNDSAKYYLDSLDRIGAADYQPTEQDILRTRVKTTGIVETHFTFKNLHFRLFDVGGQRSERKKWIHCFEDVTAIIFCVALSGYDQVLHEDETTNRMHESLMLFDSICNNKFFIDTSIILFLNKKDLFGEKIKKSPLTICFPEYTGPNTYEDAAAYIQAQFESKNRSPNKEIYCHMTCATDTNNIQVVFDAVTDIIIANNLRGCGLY
RGS7-Gao reg – RGS7-Galphao binding modulators, primary screen, biochemical, multiplexed bead flow cytometry | Guanine nucleotide-binding protein G(o) subunit alpha (Homo sapiens), P09471 | actives lie on both sides | binding response (% of control), % at 10 µM | 220,000 compounds, 0.35% hits | AID 1439, 2008; in the data active = binding response below about 49% or above about 150%; inconclusive = no clear call, values can overlap the other calls; inactive = in between;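 also: fluorescent Galphao held in activated GDP-AlF4 state binding bead-coupled RGS7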
Avidin bead fluor – green autofluorescence of compounds with avidin beads – biophysical, 488/530 nm, flow cytometry, artefact control, profiling panel; compound fluorescence 488/530 nm; active compounds read high; fluorescence (KMESF) at 10 µM; 220,000 compounds, 0.38% hits; AID 1775, 2009; in the data active = fluorescence above about 47
RGS4-Gao reg – modulators of RGS4 binding to Galphao, primary screen, biochemical, multiplexed bead flow cytometry. 220,000 compounds, 0.33% hits. AID 1415, 2008. Guanine nucleotide-binding protein G(o) subunit alpha (Homo sapiens), P09471. actives lie on both sides. binding response (% of control), % at 10 µM; in the data active = binding response below about 49% or above about 150%; inactive = in between;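 also: fluorescent Galphao activated with aluminum fluoride binding bead-coupled RGS4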
Numbers without * were called inactive; ? = inconclusive; · = not tested or not shown; [ ] = another dose, or the depositor's remark. Rows were chosen to be rich in hits. Some 1.2% of all compounds tested hit in one or more screens of this group.

SMILES	GSH fluor	RGS16-Gao	RGS8-Gao	RGS7-Gao reg	Avidin bead fluor	RGS4-Gao reg
CC(=O)Nc1nnc(Cc2ccccc2)s1	264*	108	110	107	7	108
O=C1c2ccccc2NC(c2cccc(O)c2)N1Cc1ccco1 (stereo not given)	·	94	94	?	2	93
Cc1ccc(N=Nc2ccc(O)c3ncccc23)cc1C	10	100	99	92	10	96
O=C(O)C1C2CCC(C2)C1C(=O)NCc1ccco1 (stereo not given)	5	97	96	91	8	95
O=C(OCCCCN1C(=O)c2ccccc2C1=O)c1ccc(S(=O)(=O)N2CCCC2)cc1	266*	101	101	104	7	102
Cc1cc(N2CCOCC2)nc(NCc2ccccc2)n1	259*	231	132	120	5	122
Cc1onc(-c2c(Cl)cccc2Cl)c1CO/N=C(\C#N)c1c(Cl)cccc1Cl	·	98	99	?	6	99
CCOc1ccc2nc(NC(=O)c3cccc(-c4cc5ccccc5oc4=O)c3)sc2c1	13	145	105	106	74*	115
Cc1ccc(NS(=O)(=O)c2ccc3c(c2)NC(=O)CC(=O)N3)cc1C	26	107	98	111	58*	99
COc1ccc(CNC(=O)c2cnn3c(C(F)F)cc(C)nc23)cc1	11	88	95	132	94*	103
CCOC(=O)C(NC(=O)c1ccccc1)=C(C)C	47	103	104	102	6	103
CC(C)c1ccccc1OCCCCCNCCO	23	105	100	109	48*	105
CCOc1ccc2[nH]c(=S)[nH]c2c1	27	103	101	105	15	101
CCOC(=O)N1CCC(NC(=O)c2ccc(CNS(=O)(=O)c3ccc(F)cc3)cc2)CC1	21	105	99	117	61*	102
CCOc1ccc(NS(=O)(=O)c2ccc(NC(=O)c3cccnc3)c(OC)c2)cc1	12	100	100	?	12	103
CCN(C(=O)COC(=O)c1cccc(NS(=O)(=O)c2ccc(F)c(F)c2)c1)C1CCS(=O)(=O)C1 (stereo not given)	76	101	104	107	14	103
Nc1nonc1/C(=N/O)N1CCN(CCO)CC1	261*	101	98	98	9	102
CCN(C(=O)COC(=O)c1ccc(N2C(=O)c3ccccc3C2=O)cc1)C1CCS(=O)(=O)C1 (stereo not given)	16	112	103	103	11	101
O=C(Cn1cnc2ccccc2c1=O)N1CCN(Cc2ccccc2)CC1	44	102	104	102	11	104
N/C(=N\OC(=O)c1cccs1)c1ccccc1	5	85	102	148	51*	116
CCC(=O)NC1=C(NC(C)c2ccccc2)C(=O)c2ccccc2C1=O (stereo not given)	26	104	107	107	4	109
O=C(O)c1ccc2c(=O)[nH]c(CN3CCOCC3)nc2c1	11	105	100	140	62*	96
O=C(Cc1ccccc1)NCC(=O)OCC(=O)c1cccs1	21	104	97	96	7	100
CC(CN1CCCCC1)C(=O)NNC(=O)C12CC3CC(CC(C3)C1)C2 (stereo not given)	21	103	102	105	24	103
Cc1cc(C)n2ncc(C(=O)NCc3ccccc3)c2n1	264*	105	102	99	7	100
SMILES	GSH fluor	RGS16-Gao	RGS8-Gao	RGS7-Gao reg	Avidin bead fluor	RGS4-Gao reg
Cc1cc2cc(CN(C(=O)C3CC3)C3CCCC3)c3nnnn3c2cc1C	40	102	98	137	61*	103
COc1cccc(NC(=O)c2ccccc2-c2nc(-c3ccccc3)no2)c1	36	88	91	87	15	88
CC1CC2(CCCCC2)N2C(=O)C(=O)c3cccc1c32 (stereo not given)	12	28	43*	29*	3	41*
O=C(NCc1ccccc1)c1c[nH]c2cc3c(cc2c1=O)OCCO3	89*	74	92	96	5	92
O=C1NC(=Nc2ccccc2)CS1	·	98	98	?	7	98
CCc1cc2cc(C)ccc2nc1SCC(=O)N1CCN(C(=O)c2ccco2)CC1	254*	125	106	95	7	94
Cc1onc(-c2c(Cl)cccc2Cl)c1NC(=O)N(C)N	·	131	106	?	49*	135
COC(=O)COc1cc(C)cc2oc(=O)c(CC(=O)OC)c(C)c12	24	94	96	99	60*	91
CCN(c1ccccc1)S(=O)(=O)c1cc(NC(=O)CSc2n[nH]c(=O)[nH]c2=O)ccc1Cl	·	108	103	?	6	104
N#C/C(=C\c1ccc(N2CCCCC2)o1)C(=O)Nc1cccc(Br)c1	60	136	103	141	60*	136
c1cncc(CNc2nc(N3CCOCC3)nc(N3CCOCC3)n2)c1	34	98	95	131	67*	111
CCOC(=O)c1cccc2c1-c1ccccc1/C2=N/O	6	106	106	102	19	103
Cn1nc(-c2ccccc2)c(C(O)c2ccc(Cl)cc2)c1Cl (stereo not given)	13	103	99	108	56*	100
Cc1cccc(C(=O)OCC(=O)Nc2ccc(N3CCCCC3)cc2)c1O	24	99	101	98	25	98
O=C(c1ccc(CN2CCOCC2)cc1)N1CCC(Cc2ccccc2)CC1	23	107	102	135	91*	114
Cc1ccc(-n2ncc3c(=O)[nH]c(SCC(=O)N4CCCC4)nc32)cc1C	18	106	103	102	7	102
O=C(O)CCNS(=O)(=O)c1ccc2ccccc2c1	15	102	101	100	39	101
COc1ccc(CCN2C(=O)c3ccccc3C2(O)c2ncc[nH]2)cc1OC (stereo not given)	146*	101	98	95	4	95
COc1cc2[nH]c(=S)n(C3CC3)c(=O)c2cc1OC	12	102	100	?	9	103
CCSc1nnc(NC(=O)c2ccc(C)o2)s1	17	105	105	105	48*	103
NC(=O)c1oc2ccccc2c1NC(=O)c1ccco1	13	102	100	98	21	101
Cc1cccc(/C(N)=N/OC(=O)Cc2ccccc2)c1	20	101	102	110	8	104
